# Test results taken from ChEMBL document CHEMBL4513216, “Probing the Open Global Health Chemical Diversity Library for Multistage-Active Starting Points for Next-Generation Antimalarials” (ACS Infect Dis, 2020).
# About 2,700 (4%) of roughly 68,000 compounds showed an effect of 50% or more. The full list was thinned out, with strong results kept by preference.
# Tested on: Plasmodium berghei
# Test: Screen against P. berghei liver stage (PbLuc), transformed with Luciferase, at 2uM
# Assay type: functional, HepG2
# Conditions: tested at 2 uM
row,SMILES,INHIBITION
1,O=C(NCc1cccnc1)[C@H]1C[C@@H]2CCN(c3ccncn3)C[C@H]2O1,23.53%
2,N#CCCNC(=O)CSc1cc(F)ccc1F,51.83%
3,COCCn1ccc(NC(=O)Nc2ccncc2)n1,1.94%
4,Cn1cc(C(=O)CC2CCCN2C(=O)c2cncc3ccccc23)cn1 (stereo not drawn),11.1%
5,c1ncn(Cc2nnc(C3CCN(C4CCOCC4)CC3)n2C2CC2)n1,-33.43%
6,Cc1ccnn1CC(=O)N(C)Cc1cnn(-c2ccccc2)c1,60.67%
7,COCC(NC(=O)c1ccco1)c1cccc(C(F)(F)F)c1 (stereo not drawn),39.45%
8,CC(C)CN1CCC2(CCN(CC3CC3)CC2)C1=O,16.25%
9,O=C1CCSCC(C(=O)N2CCCCC2)N1 (stereo not drawn),39.58%
10,Cc1ccccc1CN(CCN(C)C)Cc1ccc(O)c(C(=O)O)c1,56.76%
11,CC(C)c1cccc(S(=O)(=O)NCCCN2CCC(O)CC2)c1,-13.21%
12,O=C(NC[C@H]1C[C@@H]2CN(C(=O)c3ccco3)C[C@@H]2O1)c1ccsc1,34.93%
13,CCOC(=O)C1CCCN(c2ccc(-c3nc(C)no3)cn2)C1 (stereo not drawn),-9.62%
14,Cc1nc(CN2CCCC(NCCc3ccccc3Cl)C2)no1 (stereo not drawn),56.67%
15,Cn1cnc2c1CCN(Cc1ccc(C(=O)N3CCCC3)cc1)C2,51.21%
16,O=C(C1COc2ccccc2C1)N(CCO)Cc1ccccc1 (stereo not drawn),-49.31%
17,CC(C)Cc1cc(NC(=O)c2ccccn2)n(C)n1,7.13%
18,Cc1nccn1CCN1C(=O)CC2(CCCC2)CC1=O,-50.2%
19,Cn1cccc1CN1CCC2(CC1)CN(c1ncccn1)CCO2,-8.63%
20,OC(CN1CC(n2cccn2)C1)c1ccc2c(c1)OCCO2 (stereo not drawn),-28.22%
21,CN(C)C(=O)c1cc2c(nc1NCC1CC1)CCNCC2,43.06%
22,Cc1cc(CN2CCN(C(=O)NCc3ccc(C)s3)CC2)on1,6.63%
23,CN(C)[C@H]1CCCCN(C(=O)c2cccc(-c3cccc(F)c3)c2)C1,36.79%
24,CCc1nc(CCNS(=O)(=O)c2cccc(C(=O)N(C)CC)c2)cs1,34.18%
25,CCCn1cc(Cl)c(C(=O)N2C[C@H]3CC(OC)C[C@H]3C2)n1 (stereo partly drawn),-13.75%
26,CCOc1cccc2c1OCC(C(=O)NS(=O)(=O)c1ccc(Cl)cc1)=C2,30.91%
27,Cc1cnc(N)c(C(=O)C2CCN(C(=O)C3CCC3)CC2)c1,61.16%

row,SMILES,INHIBITION
1,O=c1[nH][nH]cc1-c1ccnc(NCCc2cccnc2)n1,7.4%
2,O=C(NCCc1cccs1)[C@]12COC[C@H]1CN(C1CCOCC1)C2,17.24%
3,COc1ccc(F)c(CN2CCCC(O)(CNCc3ccoc3)C2=O)c1 (stereo not drawn),-11.8%
4,O=c1[nH]c(NCCO)nc2c1C1(CCCCC1)Cc1ccccc1-2,53.55%
5,N[C@@H]1CCC[C@@H](Oc2ccc(F)cc2Oc2ccccc2)[C@@H]1O,61.99%
6,CN(C)c1ccc(CCCNC(=O)NCC(O)c2ccsc2)cc1 (stereo not drawn),34.55%
7,c1csc(CN2CC(c3nc(-c4cnccn4)no3)C2)c1,26.54%
8,CC(C)(C)CCNc1nccc(-c2c[nH][nH]c2=O)n1,22.5%
9,O=C([C@@H]1C[C@@H]2CCN(C3CCOCC3)C[C@H]2O1)N1CCCC1,-26.64%
10,Cn1nc2c(cc1=O)CN(Cc1coc(-c3ccc(F)cc3)n1)CC2,-21.39%
11,CC(C)=CCN1CCN(C(=O)COc2ccccc2)[C@H]2CS(=O)(=O)C[C@H]21,41.68%
12,COCC(=O)Nc1nn(Cc2ccc(F)cc2)cc1Cl,-20.28%
13,Cc1cnc(C(=O)N2CCN3C[C@H](OCc4cccnc4)C[C@H]3C2)cn1,-35.38%
14,CCn1ncc2c1CCCC2NCc1cc(Cl)c(OC)c(OC)c1 (stereo not drawn),11.18%
15,CCNC(=O)C1CCN(Cc2ccc(C(=O)Nc3cnns3)cc2)C1 (stereo not drawn),29.78%
16,COCC(O)CN1CCC(NC(=O)c2ccccc2Cl)CC1 (stereo not drawn),-41.8%
17,COc1ccc(NC(=O)Cc2c(C)nn(C)c2C)cc1F,18.15%
18,CC(C)c1nn(C)c(N(C)C)c1CNC1CCN(CC2CC2)CC1,10.61%
19,CC(O)CN1CCN(C(=O)c2cnn(-c3ccccc3F)c2)CC1 (stereo not drawn),-7.05%
20,CCn1ccnc1CN1CCCC1c1c(C)nn(C)c1OC (stereo not drawn),-69.19%
21,O=C(c1ccncc1)N1C[C@H]2CC[C@@H](C1)N(C(=O)C1CCCC1)C2,63.1%
22,Cc1nc(C)n(CC2CN(Cc3ccccc3OC(C)C)CCO2)n1 (stereo not drawn),-3.06%
23,COc1cccc2c1OCC(C(=O)N(Cc1ccncc1)CC(C)C)C2 (stereo not drawn),17.2%
24,CC(C)NC(=O)N(C)C(c1cccc(F)c1)c1ccccn1 (stereo not drawn),-30.55%
25,CC(C)(O)CSCCNC(=O)c1ccc(F)cc1Cl,58.69%
26,COc1ccnc(NC2CCN(CC(=O)N3CCCC3)CC2)n1,72.05%
